Source: PubChem BioAssay (NCI)
About 83,000 compounds went through this panel and 20% of them were active in at least one assay; those are over-represented in the sample as a whole.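 Note: values are percent growth. 100 is the growth of untreated cells, values between 100 and 0 indicate rising inhibition; between -100 and 0 indicates cell death.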 Unmarked numbers belong to inactive results. Calls of active or inactive are those of the source.

These molecules were tested on SNB-75 CNS (assay: NCI-60 one-dose screen, 48 h (100 = growth as untreated, 0 = no growth, -100 = all killed)). Conditions: 10 µM unless noted.
Procedure: Growth inhibition of the SNB-75 human tumor cell line is measured as a screen for anti-cancer activity. Cells are grown in 96 well plates and exposed to the test compound for 48 hours. Compounds are tested at a single concentration, which is 10^-5 M for most compounds. The reported endpoint is percent growth (GI% or GIPRCNT), where numbers from 0 - 100% represent growth inhibition, and numbers from -100% - 0 represent cell death. For example, a value of 40 represents 60% growth inhibition. A value of 0 means no net growth occurred over the course of the experiment. A value of -40 indicates 40% of cells at the beginning of the experiment died by the end of the experiment. A value of -100 means all cells are dead at the end of the experiment.
NCI-60 Human Tumor Cell Lines Screen was performed using the standard one-dose NCI protocol, which is described in more detail at https://dtp.cancer.gov/discovery_development/nci-60/default.htm.
Compounds with GIPRCNT values below 10 were considered active. Activity score was based on GIPRCNT using the following formula: […]
Score is 0 for GIPRCNT values of 100 or above, 50 for GIPRCNT values of 0, and 100 for GIPRCNT values of -100.

Row | Structure (SMILES) | growth
1 | CCOC(=O)CCC(=O)P(=O)(O)O | 146%
2 | CC(C)CCc1nc2ccc(NCc3ccc(OCCN4CCC(C)CC4)cc3)cc2[nH]1 | 90.8%
3 | Cc1[nH]c(C2CC(c3ccc(C(F)(F)F)c(F)c3)=NN2C)c(C)c1C(=O)NCC(F)(F)F (stereo not given) | 96.9%
4 | CNC(=O)c1cc(Oc2cccc3nc(NC(=O)Nc4ccc(F)cc4F)ccc23)ccn1 | -64.4% (active)
5 | CC(C)=CCC[C@](C)(O)C1CC[C@]2(C)[C@@H]1CC[C@@H]1[C@@]3(C)CC/C(=N\OCCC#N)C(C)(C)[C@@H]3CC[C@]12C (stereo not given in full) | 77.8%
6 | Nc1c(C(=O)c2ccc(Cl)cc2)sc(Nc2ccccc2)c1-c1nc2ccccc2s1 | 18.1%
7 | CCN1CCN(CCOc2ccc(CNc3ccc4nc(CCC5CCCCC5)[nH]c4c3)cc2)CC1 | 79.8%
8 | O=C(O)c1cc2ccccc2s1 | 97.9%
9 | O=C1Nc2ccccc2/C1=C/c1cccn1CCCCCCn1c2ccccc2c(=O)c2ccccc21 | 92.3%
10 | COC(=O)[C@H](C)NC(=O)[C@@H]1CCCN1C(=O)CNC(=O)[C@H](C)N | 78.3%
11 | O=C(NCCN1CCOCC1)c1cncnc1Nc1ccc2c(ccn2Cc2ccccn2)c1 | 82.4%
12 | CCOC(=O)c1c2c(n3ccc(NC(=O)CCN4CCCC4)cc13)C(=O)c1ncccc1C2=O | -97.5% (active)
13 | COc1ccc(N2C(=O)/C(=C/C(Cl)=C/c3ccc([N+](=O)[O-])cc3)SC2=S)cc1 | -33.8% (active)
14 | O=c1n(C2OC(CO)C(O)C2O)ccc2nccn12 (stereo not given) | 95.5%
15 | c1ccc2c(-c3cnn4cc(-c5ccc(N6CCNCC6)cc5)cnc34)ccnc2c1 | -96.9% (active)
16 | CC/C(=C(/c1ccc(Cl)cc1)c1ccc(OCCCN(C)C)cc1)c1ccc(OC)cc1 | 81%
17 | O=C(Nc1ncc(Cc2ccccc2)s1)c1ccc2c(c1)OCCO2 | 9.1% (active)
18 | O=c1c(/C=C/c2c(O)ccc3ccccc23)nnc2sc(-c3cccc([N+](=O)[O-])c3)nn12 | 51.7%
19 | C=C(C)[C@@H]1CC[C@]2(COC(=O)c3cccnc3)CC[C@]3(C)[C@H](CC[C@@H]4[C@@]5(C)CCCN(C(=O)c6cccnc6)C(C)(C)[C@@H]5CC[C@]43C)[C@@H]12 | 53.3%
20 | COc1ccc(-c2cc(-c3ccc(N(C)C)cc3)nc(NC(=O)c3cccnc3)n2)cc1 | 99%

Row | Structure (SMILES) | growth
21 | O=C1C=CC2(O)OC(c3ccccc3)CC(=O)C2=C1O (stereo not given) | 92%
22 | COc1cc2c(c(OC)c1OC)CCC(c1cccc(C(=O)Nc3ccc([N+](=O)[O-])cc3)c1)O2 (stereo not given) | 66.7%
23 | NC(=N\N=C/c1ccc(Cl)cc1Cl)/C(N)=N\N=C/c1ccc(Cl)cc1Cl | 8.06% (active)
24 | COc1cc2c(c(OC)c1OC)CCC(c1cccc(C(=O)Nc3ccccc3Br)c1)O2 (stereo not given) | 65.8%
25 | O=C(CNc1ncco1)Nc1ccc(S(=O)(=O)c2ccc(NC(=O)CNc3ncco3)cc2)cc1 | 42.1%
26 | CC(=O)O[C@H]1CC[C@@]2(C)C(=CC[C@@H]3[C@@H]2CC[C@]2(C)C(Cl)=C(c4nc5ccc(Cl)cn5c4NC(C)(C)C)C[C@@H]32)C1 | 76.4%
27 | COC(CCP(=O)(c1ccccc1)c1ccccc1)(C(=O)c1ccccc1)c1ccccc1 (stereo not given) | 84.9%
28 | COc1cc2ncnc(Nc3ccc(S(=O)(=O)Nc4cc(C)on4)cc3)c2cc1OCCCN1CCOCC1 | 90.8%
29 | C#Cc1ccc(NC(=O)Cc2ccc(/C=C/C(=O)c3nccn3C)cc2)cc1 | 12.7%
30 | CCCc1cc(CCC)n2nc(N)nc2n1 | 95.6%
31 | Nc1nc(N)c2c(n1)NC(c1cccc(Nc3ccnc4cc(C(F)(F)F)ccc34)c1)CC(c1ccc(Cl)cc1)=N2 (stereo not given) | 47.9%
32 | COc1ccc2c(c1)c(-c1nc(-c3cn(C)c4ccncc34)cs1)cn2C | 120%
33 | COc1ccc(Nc2nc(Nc3cc(C)[nH]n3)c3cc(OC)c(OC)cc3n2)cc1 | -94.5% [20 µM] (active)
34 | COC(=O)CNC(=O)c1ccc(NC(=O)c2[nH]c(C)c(Cl)c2Cl)c(O[C@H]2CCNC2)c1 | 94.8%
35 | Cc1ccc(S(=O)(=O)N(CCC(=O)O)c2ccccc2)cc1 | 118%
36 | CN1C(=O)N(C)C2C1NN=c1s/c(=C\c3ccc(F)cc3)c(=O)n12 (stereo not given) | -7.45% (active)
37 | O=C1NCCN1/N=C/c1c(Cl)n(Cc2ccc(Cl)cc2)c2ccccc12 | 94.4%
38 | COc1ccc(C(=O)/C=C/c2ccc(C)cc2)cc1S(N)(=O)=O | 82.7%
39 | Cn1cc(-c2csc(-c3cn(CCO)c4ccc(F)cc34)n2)c2cccnc21 | 46.4%
40 | O=C(OCC(O)C(=O)NC12CC3CC(CC(C3)C1)C2)c1cccc(Br)c1 (stereo not given) | 98.5%
